Active and inactive are the calls of the source. No rule for the calls is given here.

A short description of this test: Mouse Th1 T cell differentiation assay for inhibitors of ROR gamma transcriptional activity. As to conditions: mouse naive CD4 T cells, Th1 IFN-g flow cytometry; activity: at 30 µM, stronger effect = higher value unless noted; outcome: at 3 µM unless noted. From the text:
NIH Molecular Libraries Probe Production Network [MLPCN] NIH Chemical Genomics Center [NCGC] MLPCN Grant: R03 DA026211-01 Assay Provider: Dan Littman, New York University Keywords: NIH Roadmap, MLPCN, MLI, MLSMR, qHTS, NCGC, qHTS, nuclear hormone receptor, retinoic acid-related orphan receptor, ROR gamma Assay Overview: The retinoic acid-related orphan receptor (ROR) gamma is a transcription factor that has a central role in the differentiation of Th17 cells, a subset of T helper cells that secrete the inflammatory cytokines IL-17a, IL-17f, and IL-22. Th17 cells have been implicated in graft versus host disease, autoimmune disease and asthma. ROR gamma is induced in naive T helper cells in the presence of TGF-beta combined with IL-6, IL-21, or IL-23, and thereafter directs the expression of the Th17 lineage cytokines. To confirm the selectivity of ROR gamma inhibitors, compounds with strong inhibitory activities on Th17 cells were tested in a mouse Th1 T cell differentiation assay. T cells differentiate into Th1 cells in the presence of IL-12 and IL-2. […] Th1 differentiation was tracked by the induction of interferon gamma (IFN-g) expression as measured by an anti-IFN-g antibody using flow cytometry.
Assay Protocol Summary: Cells from lymph nodes and spleens derived from six to eight week old IL17a-GFP mice (Biocytogen LLC) were used for T cell purification. B220- cells were isolated on an autoMACS Pro with bead depletion of B220+ cells (Miltenyi). Naive CD4+ T cell were further purified as TCRb+CD8- DAPI- CD19- CD4+CD25- CD62L+CD44low/Int by cell sorting on a FACSAria (BD). Cells were cultivated in an incubator at 37 C and 5% CO2 in RPMI 1640 medium (Invitrogen) supplemented with 10% (vol/vol) heat-inactivated FBS (Hyclone), penicillin-streptomycin, 2 mM glutamine and 0.1 mM nonessential amino acids. Cells were seeded on day 0 at a density of 0.4E5 cells per ml in 96-well plates coated with anti-CD3e (5 ug/ml) and anti-CD28 (10 ug/ml). Cells were cultured for 4~5 days in Th1 [IL-12 (10 ng/ml), IL-2 (100 U/ml), anti-IL-4] condition. […]
(A flow cytometer gives signals particle by particle.)
Take `COc1cc(O)c(C(CC(=O)N2CC(C)CC(C)C2)c2ccc3c(c2)OCO3)c(OC)c1` (stereo not drawn): the outcome was “inactive”.
In the case of `COc1cc(O)c(C(CC(=O)N2CCCC(C)C2)c2ccccc2OC)c(OC)c1` (stereo not drawn), the activity is 46.1% (inactive).
For the compound `CC1CCCN(C(=O)CC(c2ccc3c(c2)OCO3)c2ccc3ccccc3c2O)C1` (stereo not drawn), the activity is 32.5% [at 25 µM, stronger effect = higher value] (inactive).

These data come from PubChem BioAssay AID492962 (National Center for Advancing Translational Sciences (NCATS), 2010).
